The full data set covers some 6,500 targets. This sample favours those with a hit. About 2% of all pairs of compound and target were hits.

Sequence of UniProt Q9H0A0 (Q9H0A0 whole entry, looked up): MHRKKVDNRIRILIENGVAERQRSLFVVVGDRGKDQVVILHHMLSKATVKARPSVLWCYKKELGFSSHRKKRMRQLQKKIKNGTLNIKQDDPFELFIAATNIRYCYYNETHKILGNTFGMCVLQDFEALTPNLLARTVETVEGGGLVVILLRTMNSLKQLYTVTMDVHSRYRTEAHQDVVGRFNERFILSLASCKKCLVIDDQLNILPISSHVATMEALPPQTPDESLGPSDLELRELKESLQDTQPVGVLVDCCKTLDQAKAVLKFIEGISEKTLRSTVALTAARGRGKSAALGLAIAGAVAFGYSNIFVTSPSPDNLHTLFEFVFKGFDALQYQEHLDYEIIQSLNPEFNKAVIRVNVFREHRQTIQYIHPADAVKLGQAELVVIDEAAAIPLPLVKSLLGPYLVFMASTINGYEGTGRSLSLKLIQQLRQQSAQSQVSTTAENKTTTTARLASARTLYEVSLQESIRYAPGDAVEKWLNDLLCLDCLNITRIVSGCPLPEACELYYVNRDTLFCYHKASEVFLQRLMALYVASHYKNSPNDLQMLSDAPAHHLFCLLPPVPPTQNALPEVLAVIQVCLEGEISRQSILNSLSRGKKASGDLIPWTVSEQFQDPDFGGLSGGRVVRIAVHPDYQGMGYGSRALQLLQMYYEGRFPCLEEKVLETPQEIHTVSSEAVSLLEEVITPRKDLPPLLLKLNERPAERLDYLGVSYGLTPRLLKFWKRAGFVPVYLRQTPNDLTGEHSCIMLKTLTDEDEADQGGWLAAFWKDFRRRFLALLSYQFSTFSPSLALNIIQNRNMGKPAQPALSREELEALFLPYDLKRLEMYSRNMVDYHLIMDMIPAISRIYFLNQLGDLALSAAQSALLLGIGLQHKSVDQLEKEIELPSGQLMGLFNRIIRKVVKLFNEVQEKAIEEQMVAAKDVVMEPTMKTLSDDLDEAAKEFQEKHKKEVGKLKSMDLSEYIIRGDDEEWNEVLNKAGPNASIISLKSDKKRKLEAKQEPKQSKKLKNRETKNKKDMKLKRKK
Sequence of UniProt Q9P219 (Q9P219 whole entry): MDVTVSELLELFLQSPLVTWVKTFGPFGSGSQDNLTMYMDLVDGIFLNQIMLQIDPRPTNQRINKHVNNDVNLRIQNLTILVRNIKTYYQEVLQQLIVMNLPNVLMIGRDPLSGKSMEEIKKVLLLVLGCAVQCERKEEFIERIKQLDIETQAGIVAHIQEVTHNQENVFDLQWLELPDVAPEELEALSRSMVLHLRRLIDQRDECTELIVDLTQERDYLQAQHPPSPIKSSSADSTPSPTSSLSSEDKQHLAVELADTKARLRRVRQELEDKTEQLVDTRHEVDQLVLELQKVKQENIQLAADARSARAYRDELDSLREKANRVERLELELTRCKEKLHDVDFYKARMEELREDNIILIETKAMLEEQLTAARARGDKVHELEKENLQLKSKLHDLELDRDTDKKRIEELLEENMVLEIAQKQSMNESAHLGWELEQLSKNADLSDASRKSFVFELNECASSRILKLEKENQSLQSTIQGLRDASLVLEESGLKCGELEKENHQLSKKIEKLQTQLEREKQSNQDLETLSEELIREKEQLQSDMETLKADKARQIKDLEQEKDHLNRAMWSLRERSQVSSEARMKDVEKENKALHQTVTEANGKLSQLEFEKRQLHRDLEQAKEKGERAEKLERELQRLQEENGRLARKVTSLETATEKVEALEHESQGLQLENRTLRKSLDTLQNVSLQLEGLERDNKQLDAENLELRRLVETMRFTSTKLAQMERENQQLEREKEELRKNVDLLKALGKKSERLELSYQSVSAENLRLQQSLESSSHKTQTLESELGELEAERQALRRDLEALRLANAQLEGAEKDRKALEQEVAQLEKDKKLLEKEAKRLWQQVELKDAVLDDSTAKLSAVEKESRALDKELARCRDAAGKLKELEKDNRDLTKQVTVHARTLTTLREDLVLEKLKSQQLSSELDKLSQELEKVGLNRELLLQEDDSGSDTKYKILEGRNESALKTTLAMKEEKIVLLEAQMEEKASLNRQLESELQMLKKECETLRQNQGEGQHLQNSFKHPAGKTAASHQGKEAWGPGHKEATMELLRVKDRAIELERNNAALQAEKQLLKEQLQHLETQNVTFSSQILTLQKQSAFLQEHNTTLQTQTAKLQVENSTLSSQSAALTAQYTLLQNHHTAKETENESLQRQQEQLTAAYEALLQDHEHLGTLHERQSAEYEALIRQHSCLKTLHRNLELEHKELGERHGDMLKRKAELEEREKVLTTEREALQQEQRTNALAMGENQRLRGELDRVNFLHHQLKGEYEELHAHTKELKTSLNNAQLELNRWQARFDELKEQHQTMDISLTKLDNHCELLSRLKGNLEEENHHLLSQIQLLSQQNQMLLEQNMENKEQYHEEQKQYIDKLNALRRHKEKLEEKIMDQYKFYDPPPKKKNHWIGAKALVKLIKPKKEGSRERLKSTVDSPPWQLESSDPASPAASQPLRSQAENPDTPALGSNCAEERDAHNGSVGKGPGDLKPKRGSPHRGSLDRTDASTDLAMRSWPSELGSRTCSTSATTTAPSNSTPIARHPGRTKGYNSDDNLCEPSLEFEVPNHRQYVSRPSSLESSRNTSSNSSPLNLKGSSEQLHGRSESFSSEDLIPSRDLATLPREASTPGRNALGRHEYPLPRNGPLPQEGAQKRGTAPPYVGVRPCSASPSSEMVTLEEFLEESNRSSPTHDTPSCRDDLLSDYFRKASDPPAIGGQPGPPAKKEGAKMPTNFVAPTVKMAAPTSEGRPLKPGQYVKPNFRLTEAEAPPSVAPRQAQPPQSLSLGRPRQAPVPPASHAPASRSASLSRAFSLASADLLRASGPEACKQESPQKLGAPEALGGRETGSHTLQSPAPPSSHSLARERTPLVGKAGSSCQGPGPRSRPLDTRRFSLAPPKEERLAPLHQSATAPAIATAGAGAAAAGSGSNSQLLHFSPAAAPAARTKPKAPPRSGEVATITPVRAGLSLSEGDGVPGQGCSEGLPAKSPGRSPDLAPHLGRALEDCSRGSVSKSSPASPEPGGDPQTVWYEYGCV
Sequence of UniProt Q9BWD1 (Q9BWD1 whole entry, looked up): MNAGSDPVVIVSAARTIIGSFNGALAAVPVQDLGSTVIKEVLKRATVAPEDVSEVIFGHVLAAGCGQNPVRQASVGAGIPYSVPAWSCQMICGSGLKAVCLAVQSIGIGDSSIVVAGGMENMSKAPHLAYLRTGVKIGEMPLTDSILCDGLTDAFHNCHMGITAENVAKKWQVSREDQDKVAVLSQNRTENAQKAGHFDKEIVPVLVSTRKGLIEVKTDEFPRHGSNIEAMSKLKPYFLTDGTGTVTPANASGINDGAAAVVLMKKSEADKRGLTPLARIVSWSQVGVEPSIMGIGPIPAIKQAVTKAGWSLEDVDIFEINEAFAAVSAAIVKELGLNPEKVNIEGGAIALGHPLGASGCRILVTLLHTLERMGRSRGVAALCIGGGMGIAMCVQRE
Sequence of UniProt Q9H2U2 (Q9H2U2 whole entry, looked up): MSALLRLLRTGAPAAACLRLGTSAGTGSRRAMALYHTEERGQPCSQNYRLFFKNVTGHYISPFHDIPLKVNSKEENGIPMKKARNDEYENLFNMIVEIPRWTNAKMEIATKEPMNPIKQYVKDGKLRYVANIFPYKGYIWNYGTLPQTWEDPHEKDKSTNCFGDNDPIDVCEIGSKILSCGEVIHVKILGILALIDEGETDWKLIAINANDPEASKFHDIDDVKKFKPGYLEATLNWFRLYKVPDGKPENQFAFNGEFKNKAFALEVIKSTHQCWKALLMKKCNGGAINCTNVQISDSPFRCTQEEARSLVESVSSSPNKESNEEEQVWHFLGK
Sequence of UniProt Q9Y597 (Q9Y597 whole entry): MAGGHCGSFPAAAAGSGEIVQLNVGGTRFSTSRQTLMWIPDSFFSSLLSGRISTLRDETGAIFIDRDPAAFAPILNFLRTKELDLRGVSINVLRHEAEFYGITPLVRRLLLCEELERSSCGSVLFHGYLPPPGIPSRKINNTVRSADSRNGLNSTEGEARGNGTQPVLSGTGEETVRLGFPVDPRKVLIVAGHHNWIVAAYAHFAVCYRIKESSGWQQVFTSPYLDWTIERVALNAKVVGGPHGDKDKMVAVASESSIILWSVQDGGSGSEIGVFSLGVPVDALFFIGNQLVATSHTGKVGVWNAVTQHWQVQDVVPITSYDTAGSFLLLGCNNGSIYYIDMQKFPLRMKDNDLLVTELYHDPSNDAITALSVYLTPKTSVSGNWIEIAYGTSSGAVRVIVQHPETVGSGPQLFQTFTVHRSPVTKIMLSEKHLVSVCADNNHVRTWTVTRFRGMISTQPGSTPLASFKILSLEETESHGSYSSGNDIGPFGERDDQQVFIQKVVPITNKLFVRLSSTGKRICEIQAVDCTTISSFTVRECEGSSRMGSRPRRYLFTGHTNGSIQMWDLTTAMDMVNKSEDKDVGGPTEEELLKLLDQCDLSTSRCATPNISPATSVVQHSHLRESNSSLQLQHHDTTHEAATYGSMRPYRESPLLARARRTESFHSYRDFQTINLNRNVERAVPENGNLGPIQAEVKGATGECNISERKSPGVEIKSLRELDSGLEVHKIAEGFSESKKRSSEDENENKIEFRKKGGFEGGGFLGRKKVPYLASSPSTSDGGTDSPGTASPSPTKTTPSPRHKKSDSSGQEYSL
Sequence of UniProt Q9UMS0 (Q9UMS0 whole entry, looked up): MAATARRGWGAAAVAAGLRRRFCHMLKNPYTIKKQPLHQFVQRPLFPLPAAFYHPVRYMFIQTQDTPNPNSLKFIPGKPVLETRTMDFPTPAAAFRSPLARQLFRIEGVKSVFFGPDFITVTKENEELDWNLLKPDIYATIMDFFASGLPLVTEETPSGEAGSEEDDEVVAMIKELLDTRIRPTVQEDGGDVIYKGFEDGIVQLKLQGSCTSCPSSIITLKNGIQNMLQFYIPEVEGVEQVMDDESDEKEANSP
Sequence of UniProt Q9Y3C8 (Q9Y3C8 whole entry): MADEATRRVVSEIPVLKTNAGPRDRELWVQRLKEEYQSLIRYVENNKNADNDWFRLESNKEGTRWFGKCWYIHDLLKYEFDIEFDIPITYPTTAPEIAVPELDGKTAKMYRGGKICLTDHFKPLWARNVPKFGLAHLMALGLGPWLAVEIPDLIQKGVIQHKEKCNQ

Compound in this experiment: COC(=O)C#Cc1ccccc1 [methyl 3-phenylpropiolate]
Briefly: log2 ratio of iodoacetamide-alkyne labeling of the cysteine site, DMSO over compound (competition); higher = stronger covalent engagement of the cysteine by the compound, active = 1 or more. Particulars: 500 µM; treatment time 1 h; system: HEK293T cell lysate. The procedure, abridged: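 Electrophile (500 µM) or vehicle was added to HEK293T lysate (2 mg/mL) for 1 h at ambient temperature before iodoacetamide alkyne labelling (1 h) and click coupling to sCIP-TMT reagents. After pooling, overnight trypsin digestion at 37 °C, streptavidin enrichment and acid elution, peptides were measured by Orbitrap Eclipse LC-MS/MS with FAIMS and quantified in FragPipe. Each cysteine's log2 competition ratio compares mean control-channel with mean compound-channel reporter intensity, control over compound. Data came from duplicate channels across three replicates, excluding cysteines quantified in only one replicate.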
For IKBKG C347 (UniProt Q9Y6K9), the “log2 ratio of iodoacetamide-alkyne labeling” value (shortened to “log2 ratio”) was 0.397 (inactive). In the case of RBM27 C776 (UniProt Q9P2N5) it was 0.232 (inactive); in that of UNK C383 (UniProt Q9C0B0), 0.721 (inactive); in that of TACC3 C206 (UniProt Q9Y6A5), -0.132 (inactive). In the case of GPHN C419 (UniProt Q9NQX3), the “log2 ratio” value is 0.38 (inactive). With SRP68 C247 (UniProt Q9UHB9) the figure was 0.197 (inactive); with ASPSCR1 C225 (UniProt Q9BZE9), 1.02 (active).

As for ASPSCR1 C224 (UniProt Q9BZE9), the “log2 ratio” value was 1.02 (active).

In the case of UniProt Q9Y678_C129, the “log2 ratio” value was 0.51 (inactive).

Take DERA C118 (UniProt Q9Y315): the “log2 ratio” value was 0.275 (inactive). In the case of LIMD1 C305 (UniProt Q9UGP4) it was 1.43 (active). In the case of ACAT2 C360 (UniProt Q9BWD1) it was -0.0247 (inactive).

As for EPS15L1 C470 (UniProt Q9UBC2), the “log2 ratio” value is 0.13 (inactive). In the case of NDRG3 C290 (UniProt Q9UGV2) it was -0.105 (inactive); in that of ACTR6 C339 (UniProt Q9GZN1), 0.248 (inactive); in that of NIT2 C146 (UniProt Q9NQR4), 0.119 (inactive). In the case of CHCHD3 C112 (UniProt Q9NX63) it was 0.0891 (inactive); in that of UniProt Q9C0E8_C149, 0.125 (inactive); in that of LARS C573 (UniProt Q9P2J5), 0.342 (inactive). Regarding UniProt Q9BYG3_C237, the “log2 ratio” value is 0.515 (inactive). Consider CCDC88C C1520 (UniProt Q9P219), for which the “log2 ratio” value is 1.15 (active). In the case of KCTD3 C606 (UniProt Q9Y597) it was 1.08 (active); in that of DDX19A C224 (UniProt Q9NUU7), 0.0835 (inactive); in that of TRIM33 C153 (UniProt Q9UPN9), 0.274 (inactive).

As to SRRM2 C1016 (UniProt Q9UQ35), the “log2 ratio” value is 1.12 (active). In the case of KCTD5 C6 (UniProt Q9NXV2) it was 0.701 (inactive); in that of UniProt Q9Y312_C156, 0.41 (inactive). With GNL3 C234 (UniProt Q9BVP2) the figure was 0.259 (inactive).

In the case of UniProt Q9Y2D5_C296, the “log2 ratio” value was 0.394 (inactive). In the case of PPA2 C161 (UniProt Q9H2U2) it was -0.42 (inactive). In the case of GPHN C293 (UniProt Q9NQX3) it was 1.12 (active). In the case of MDN1 C271 (UniProt Q9NU22) it was 0.728 (inactive); in that of NAT10 C486 (UniProt Q9H0A0), 0.0616 (inactive); in that of KCTD5 C28 (UniProt Q9NXV2), 0.129 (inactive). Take UniProt Q9Y3D0_C93: the “log2 ratio” value is 0.0692 (inactive). Regarding NFU1 C210 (UniProt Q9UMS0), the “log2 ratio” value was 1.06 (active).

Turning to CARS2 C526 (UniProt Q9HA77), the “log2 ratio” value is 0.206 (inactive).

As to UFC1 C116 (UniProt Q9Y3C8), the “log2 ratio” value was 0.115 (inactive). In the case of ALG5 C194 (UniProt Q9Y673) it was 0.233 (inactive); in that of UNC45A C420 (UniProt Q9H3U1), 0.56 (inactive).
